Screening results (PubChem BioAssay)
Pf growth 48h – P. falciparum growth inhibition at 48 hours (one generation); P. falciparum luciferase growth in erythrocytes, 48 h; Potency, µM (titrated, usually from 28.7 µM), hits mostly inhibitors; 310,000 compounds, 5.9% hits; AID 504832
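Here the parasites carry a stable luciferase gene and grow inside erythrocytes in Albumax-based RPMI medium with compound for one erythrocytic cycle. Activity is scored as loss of luminescent signal.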
HCMV antiviral – blocks human cytomegalovirus replication. AID 1259415. activity change, negative = inhibition, % at 57.5 µM. 410,000 compounds, 4.5% hits. HFF cells, HCMV-luciferase reporter, 72 h; hits give low values; in the data active = activity change below about -60%; inconclusive = no clear call, values can overlap the other calls; inactive = above about -39%
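Cell-based, HFFs, 1000 cells/well, 16 h 37C; cpds in DMSO + HCMV-luc, MOI 1 PFU/cell; 72 h 37C; OneGlo luminescence after 5 min RT; norm. to buffer vs Salinomycin 10uM.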
CHX counter – counter-screen hit for Shiga toxin inhibitors, cycloheximide; cell reporter, cycloheximide protein synthesis inhibition counterscreen; max response, %; 300,000 compounds, 12% hits; in the data active = max response mostly above about 13%, no sharp cut-off; inactive = mostly below about 14%; also: read at 38.3 µM for the half of the compounds with a filed dose
HCV inh – blocks hepatitis C virus; Huh7.5.1 HCVcc-Cre infection, luciferase reporter, 44 h; Potency, µM (top dose mostly 41.8 µM), most hits filed as inhibitors; 340,000 compounds, 3.4% hits; AID 651820
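HCVcc-Cre virus at an moi near 0.5 was added right after compound to cells cultured 4 h from seeding (1,000 cells/well). Luciferase activity was determined 44 h later, 15 min after substrate addition at RT.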
Shiga inhibitor – blocks Shiga toxin action in Vero cells | 290,000 compounds, 9.2% hits | inhibition, % at 38.7 µM | Vero cells, Shiga toxin protein synthesis inhibition reporter; in the data active = inhibition mostly above about 28%, no sharp cut-off; inactive = mostly below about 43%
Pf growth 96h – P. falciparum growth inhibition at 96 hours; P. falciparum luciferase reporter growth, 96 h; Potency, µM (highest dose often 28.7 µM), most hits filed as inhibitors; 320,000 compounds, 6.9% hits; AID 504834
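P. falciparum expressing integrated firefly luciferase, in erythrocytes at 2% hematocrit, 0.05% parasitemia, incubated with compounds 96 h at 37 C, 5% CO2. Growth inhibition read as loss of luminescence; two-generation exposure targets delayed-death apicoplast inhibitors.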
Large screens that a line does not name were inactive. The list is not random: actives were taken first. Their share in the collection is about 21%. Unless noted, calls follow the shape of the dose curve; as a rule, active = well fitted inhibition curve with a large enough effect; inconclusive = small, poorly fitted or top-dose-only effect, or another doubt; inactive = no such curve, though single readings can be large or run the other way.

CCOc1ccc(N(C)S(=O)(=O)c2ccc(-c3ccc(=O)[nH]n3)s2)cc1	Pf growth 96h 12µM
O=C(CNC(=O)c1cccc(S(=O)(=O)N2CCc3ccccc32)c1)Nc1ccc(F)c(F)c1F	Pf growth 48h inconclusive, HCV inh inconclusive, Pf growth 96h inconclusive (no result: CHX counter, Shiga inhibitor)
FC(F)(F)c1cnc(N/N=C/c2ccncc2)c(Cl)c1	none
CCc1ccc(NC(=O)CSc2nc(=O)n(CCN(C)C)c3c2CCCC3)cc1	Pf growth 48h inconclusive, HCV inh inconclusive, Pf growth 96h inconclusive (no result: CHX counter, Shiga inhibitor)
COc1ccc(OCCn2c(C)nc3ccccc32)cc1	none (no result: Pf growth 48h, CHX counter, HCV inh, Shiga inhibitor, Pf growth 96h)
C[C@H]1CN([C@@H](C)CO)S(=O)(=O)c2ccc(Br)cc2O[C@@H]1CN(C)C(=O)Cc1cccnc1	none (no result: Pf growth 48h, CHX counter, HCV inh, Shiga inhibitor, Pf growth 96h)
CC(C)N1CCC(N2CCN(Cc3cnc(-c4ccccc4)s3)CC2CCO)CC1 (stereo not drawn)	HCV inh inconclusive, Pf growth 96h inconclusive
CC(C)(C)NC[C@@H](O)COc1ccccc1C1CCCC1	Pf growth 48h 2.87µM, Pf growth 96h 2.28µM (no result: HCMV antiviral, CHX counter, HCV inh, Shiga inhibitor)
CCOc1ccc(CCNC(=O)c2sc3ncccc3c2-n2cccc2)cc1OCC	none (no result: Pf growth 48h, CHX counter, HCV inh, Shiga inhibitor, Pf growth 96h)
Cc1ccsc1/C=N/N=C1\C(=O)Nc2ccccc21	CHX counter 40, Shiga inhibitor 49
CC(=O)NS(=O)(=O)c1ccc(NC(=O)c2cccc(S(=O)(=O)N3CCc4ccccc43)c2)cc1	none
COc1ccc(C2CC(c3ccccc3)=NN2C(=O)COC(=O)c2cccc(O)c2)cc1 (stereo not drawn)	HCV inh inconclusive (no result: Pf growth 48h, CHX counter, Shiga inhibitor, Pf growth 96h)
CCN(CC)CC(=O)N1c2ccccc2Oc2c(c(=O)n(C)c(=O)n2C)C1c1cccc([N+](=O)[O-])c1 (stereo not drawn)	Pf growth 48h 5.9µM, Pf growth 96h inconclusive
O=C1C2C3C=CC(CC3)C2C(=O)N1/N=C/c1ccccc1O (stereo not drawn)	CHX counter 20
Cc1cc(NC(=O)CCOc2ccc(F)cc2)no1	HCV inh inconclusive
COc1cc(C(=O)NN=C2c3ccccc3-c3ccccc32)cc(OC)c1OC	HCMV antiviral -87.6 (no result: Pf growth 48h, CHX counter, HCV inh, Shiga inhibitor, Pf growth 96h)
Cc1ccccc1NC(=O)c1ccc2ccccc2c1	CHX counter 30, Shiga inhibitor 92
c1ccc(CCNc2ncnc3nc[nH]c23)cc1	HCMV antiviral inconclusive, CHX counter 38, HCV inh inconclusive, Shiga inhibitor 45
COc1ccc(CNC(=O)C(=O)NCC2OCCN2S(=O)(=O)c2ccc(F)cc2)cc1 (stereo not drawn)	CHX counter 28, Shiga inhibitor 32
COc1ccc(N=C2C(=O)N3c4c(cccc42)C(C)=CC3(C)C)cc1	Pf growth 48h inconclusive, HCMV antiviral -63, HCV inh inconclusive, Pf growth 96h 12µM
Cc1ccc(S(=O)(=O)NCC(c2ccc3c(c2)OCO3)N2CCN(c3ccccc3)CC2)cc1 (stereo not drawn)	Pf growth 48h inconclusive, Pf growth 96h inconclusive (no result: CHX counter, Shiga inhibitor)
COCCN(C(=O)CSc1nc(N)cc(=O)[nH]1)c1c(N)n(Cc2ccccc2)c(=O)[nH]c1=O	none (no result: CHX counter, Shiga inhibitor)
CC1(C(=O)OCC(=O)Nc2cccc(S(=O)(=O)NC3=NCCCCC3)c2)CC1(Cl)Cl (stereo not drawn)	HCMV antiviral inconclusive
COc1ccccc1NC(=S)NCC1CCCCC1	HCMV antiviral -66, HCV inh inconclusive
CCN1CCc2nc3ccccc3c(C(=O)Nc3ccc(C#N)cc3)c2C1	Pf growth 48h inconclusive, Pf growth 96h 2.6µM
O=C(c1cccc(S(=O)(=O)N2CCc3ccccc32)c1)N1CCN(c2ccccn2)CC1	HCMV antiviral -78, HCV inh inconclusive, Pf growth 96h inconclusive
CCN(c1ccccc1)S(=O)(=O)c1ccc(OC)c(NC(=O)C2CC(=O)N(Cc3ccccc3)C2)c1 (stereo not drawn)	Pf growth 48h 6.6µM, HCV inh inconclusive, Pf growth 96h 13µM
CCCCC(=O)Nc1ccc(C(=O)Nc2nc(CC(=O)OCC)cs2)cc1	HCV inh inconclusive (no result: Pf growth 96h)
CCOC(=O)Cc1csc(NC(=O)c2c(-c3ccccc3)noc2C)n1	none (no result: Pf growth 96h)
CCN1CCCC1CN(Cc1cc2ccc(C)cc2[nH]c1=O)C(=S)Nc1ccc(OC)cc1 (stereo not drawn)	HCMV antiviral inconclusive
Cc1ccc2c(c1)N(C(=O)CCC(=O)N1CCN(c3ccccn3)CC1)CC(C)O2 (stereo not drawn)	HCMV antiviral -71, Pf growth 96h inconclusive
Cc1cc2cc(CN(CC3CCCO3)C(=S)Nc3ccccc3)c(=O)[nH]c2cc1C (stereo not drawn)	Pf growth 48h 11.7µM, HCMV antiviral -81.7, HCV inh inconclusive
CCc1ccc(C(=O)c2cn(CC(=O)Nc3ccc(OC)c(Cl)c3)c3nc(C)ccc3c2=O)cc1	none (no result: Pf growth 48h, CHX counter, HCV inh, Shiga inhibitor, Pf growth 96h)
COC(=O)N1C(=O)[C@@](c2ccc(OC)cc2)(C(C)C)N1C(=O)OC	CHX counter 16, Shiga inhibitor 19
O=C1c2ccccc2C(=O)N1/N=C/c1ccc(O)c(O)c1O	Pf growth 48h inconclusive, CHX counter 24, Shiga inhibitor 55 (no result: HCMV antiviral)
CCOc1ccc(NC(=O)CN2C(=O)NC(C)(c3ccc(OC(F)F)cc3)C2=O)cc1 (stereo not drawn)	Pf growth 48h 1µM, Pf growth 96h inconclusive
CC(C)c1ccc(N(C(=O)c2csnn2)C(C(=O)NC(C)(C)C)c2ccncc2)cc1 (stereo not drawn)	CHX counter 35
Cc1ccc(S(=O)(=O)NC(=O)NC(C)Cc2ccccc2)cc1 (stereo not drawn)	CHX counter 19.8
COc1ccc(C2CC(c3ccc4ccccc4c3)=NN2C(=O)CN2CCC(C(N)=O)CC2)cc1 (stereo not drawn)	Pf growth 48h inconclusive, CHX counter 57, Shiga inhibitor 79, Pf growth 96h inconclusive
Cc1ccc(NC(=O)c2cc(=O)c3ccccc3o2)cc1S(=O)(=O)N1CCCCC1	Pf growth 48h 6.57µM, HCMV antiviral -68.8, HCV inh inconclusive, Pf growth 96h inconclusive
CCC(=O)Nc1ccc2c(c1)ncn2C	Pf growth 96h inconclusive
Cc1ccc(C2Oc3ccccc3C3=C2C(c2cccs2)n2ncnc2N3)cc1 (stereo not drawn)	Pf growth 48h 12µM, HCV inh 13µM, Pf growth 96h inconclusive
N/C(=N\NC(=O)c1ccc(Cl)cc1)c1cnccn1	Pf growth 48h inconclusive, CHX counter 33, Shiga inhibitor 48, Pf growth 96h inconclusive
COc1cc(C(=O)N/N=C(\c2ccccc2)c2ccccn2)cc(OC)c1OC	Pf growth 48h 0.928µM, HCMV antiviral -102.2, HCV inh inconclusive, Pf growth 96h 9.28µM
c1ccc2c(CCNc3ncnc4nc[nH]c34)c[nH]c2c1	HCMV antiviral inconclusive, HCV inh 7.1µM, Pf growth 96h inconclusive
CCn1c(COc2ccccc2)nc2ccccc21	CHX counter 24, HCV inh inconclusive, Shiga inhibitor 36
CCc1noc(C)c1C(=O)Nc1ccccc1N1CCOCC1	none (no result: CHX counter, Shiga inhibitor)
O=C(Nc1ccccc1)Nc1nccs1	CHX counter 38, Shiga inhibitor 45
Cc1ccc(NC(=O)N2CCN(Cc3nc4ccc(C)cc4o3)CC2)cc1	none (no result: Pf growth 48h, CHX counter, HCV inh, Shiga inhibitor, Pf growth 96h)
O=C(Nc1ccc([N+](=O)[O-])cc1)c1cncc(Br)c1	Pf growth 48h inconclusive, HCMV antiviral -85.2
CCCOc1ccc(C2c3c(-c4ccccc4O)n[nH]c3C(=O)N2Cc2ccncc2)cc1OCC (stereo not drawn)	none (no result: Pf growth 48h, CHX counter, HCV inh, Shiga inhibitor, Pf growth 96h)
Clc1ccc(-c2nnn3c2nc(N2CCCCC2)c2ccccc23)cc1	none (no result: Pf growth 48h, CHX counter, HCV inh, Shiga inhibitor, Pf growth 96h)
COC(=O)c1ccccc1NC(=S)NC(=O)c1ccc2c(c1)OCO2	Pf growth 96h inconclusive
CCOc1ccc(OCC)c(NC(=O)CN2CCN(c3cc(C)ccc3C)CC2)c1	Pf growth 48h inconclusive, HCV inh inconclusive, Pf growth 96h inconclusive
O=C(OCc1ccc(Cl)c(Cl)c1)c1cccnc1Cl	CHX counter 23.2
